# In the supplement of paper PMC13380429:
# System: Vero E6 infected with SARS-CoV-2
# Assay: inhibition of SARS-CoV-2 cytopathic effect; higher = more antiviral protection, active = above 15
# Conditions: 833.33 nM; 48 h
row,SMILES,inhibition of SARS-CoV-2 cytopathic effect
1,CO[C@H]1C[C@@H]2CC[C@@H](C)[C@@](O)(O2)C(=O)C(=O)N2CCCC[C@H]2C(=O)O[C@H]([C@H](C)C[C@@H]2CC[C@@H](O)[C@H](OC)C2)CC(=O)[C@H](C)/C=C(\C)[C@@H](O)[C@@H](OC)C(=O)[C@H](C)C[C@H](C)/C=C/C=C/C=C/1C [sirolimus],-0.23% (inactive)
2,"Cl/C=C\C[N+]12CN3CN(CN(C3)C1)C2 [1-((Z)-3-chloroallyl)-1,3,5,7-tetraazaadamantan-1-ium]",2.67% (inactive)
3,Nc1nc2cc(-c3ccc4ncc(C(=O)N5CCOCC5)n4c3)ccc2o1,3.05% (inactive)
4,C[C@@H](O)[C@H]1C(=O)N2C(C(=O)O)=C(S[C@@H]3CN[C@H](C(=O)N(C)C)C3)[C@H](C)[C@H]12 [meropenem],6.2% (inactive)
5,CC(C)=CCC/C(C)=C/CC/C(C)=C/CC[C@]1(C)CCc2cc(O)cc(C)c2O1 [delta-tocotrienol],7.95% (inactive)
6,Cc1cccc(/C=N/Nc2cc(N3CCOCC3)n3nc(-c4ccncc4)cc3n2)c1,19% (active)
7,CN1CCN(CCCN2c3ccccc3Sc3ccc(S(=O)(=O)N(C)C)cc32)CC1 [thioproperazine],0.03% (inactive)
8,CN1CCN(C(=O)c2nc3ccc(Cl)cc3[nH]2)CC1,1.23% (inactive)
9,Cc1cc(C(=O)Nc2nc3cccc(Cl)c3n2[C@@H]2CCCCN(C(=O)/C=C/CN(C)C)C2)ccn1,-8.44% (inactive)
10,COc1ccc(COc2cc3oc(=O)c4cc(C(C)O)ccc4c3cc2OC)cc1 (stereo not given) [palomid-529],-0.05% (inactive)
11,O=C1NC(=O)/C(=C/c2ccc3nccc(-c4ccncc4)c3c2)S1,2.78% (inactive)
12,NCCCCN [putrescine],4.47% (inactive)
13,N=C(N)NS(=O)(=O)c1ccc(N)cc1 [sulfaguanidine],0.47% (inactive)
14,C=CC(=O)Nc1cc(Nc2nccc(-c3c[nH]c4ccccc34)n2)c(OC)cc1N(C)CCN(C)C,-13.9% (inactive)
15,CC(=O)OCC(=O)[C@@]1(O)[C@@H](C)C[C@H]2[C@@H]3CCC4=CC(=O)C=C[C@]4(C)[C@@]3(F)[C@@H](O)C[C@@]21C [betamethasone-acetate],0.57% (inactive)
16,Nc1nc(OCc2ccccc2)c2nc[nH]c2n1 [O6-benzylguanine],-3.87% (inactive)
17,CC(C)C[C@H](NC(=O)[C@@H](COC(C)(C)C)NC(=O)[C@H](Cc1ccc(O)cc1)NC(=O)[C@H](CO)NC(=O)[C@H](Cc1c[nH]c2ccccc12)NC(=O)[C@H](Cc1cnc[nH]1)NC(=O)[C@@H]1CCC(=O)N1)C(=O)N[C@@H](CCCNC(=N)N)C(=O)N1CCC[C@H]1C(=O)NNC(N)=O [goserelin-acetate],-0.57% (inactive)
18,CS(=O)(=O)c1ccc(-c2cnc(N)c(C(=O)Nc3ccccc3)n2)cc1,0.67% (inactive)
19,CO[C@@H](C)Cn1c(=O)n(C)c2cnc3ccc(-c4cncc(C(C)(C)O)c4)cc3c21,-3.02% (inactive)
20,C[C@H](Nc1cc2c(-c3ccc4c(c3)OCO4)noc2cn1)c1ccccc1,-0.91% (inactive)

row,SMILES,inhibition of SARS-CoV-2 cytopathic effect
1,CCC(Cc1c(I)cc(I)c(N)c1I)C(=O)O (stereo not given) [iopanic-acid],0.47% (inactive)
2,Cc1cc(C(C)(C)C)c(O)c(C)c1CC1=NCCN1 [oxymetazoline],1.64% (inactive)
3,CC(C)NC[C@@H](O)COc1ccc(CC(N)=O)cc1 (racemic) [atenolol-(+/-)],0.24% (inactive)
4,COC(=O)/C=C/c1cccc(N(Cc2ccc(-c3ccc(N(C)C)cc3)cc2)C(=O)C2CCCCC2)c1 [fexaramine],2.29% (inactive)
5,N[C@@H](Cc1ccc(O)cc1)C(=O)NCC(=O)NCC(=O)O,1.07% (inactive)
6,CSc1ccc2c(c1)[C@H](N1CCN(C)CC1)Cc1ccccc1S2 (racemic) [metitepine],-2.3% (inactive)
7,Cc1ccccc1-c1cc(N2CCN(C)CC2)ncc1N(C)C(=O)C(C)(C)c1cc(C(F)(F)F)cc(C(F)(F)F)c1 [netupitant],-1.26% (inactive)
8,COc1ccc2cc(-c3nc(-c4ccc([S+](C)[O-])cc4)[nH]c3-c3ccncc3)ccc2c1 (stereo not given) [tie2-kinase-inhibitor],1.97% (inactive)
9,COc1cc2c(Oc3ccc(NC(=O)C4(C(=O)Nc5ccc(F)cc5)CC4)cc3F)ccnc2cc1OCCCN1CCOCC1 [foretinib],-5.86% (inactive)
10,CCC(=O)O[C@H]1[C@H](O[C@@H]2[C@@H](C)[C@H](O[C@H]3C[C@@](C)(OC)[C@@H](O)[C@H](C)O3)[C@@H](C)C(=O)O[C@H](CC)[C@@](C)(O)[C@H](O)[C@@H](C)C(=O)[C@H](C)C[C@@]2(C)O)O[C@H](C)C[C@@H]1N(C)C [erythromycin-estolate],2.85% (inactive)
11,O=C(/C=C/c1ccc(O)cc1)c1ccc(O)cc1O [isoliquiritigenin],0.63% (inactive)
12,NS(=O)(=O)c1cc2c(cc1Cl)NC(C(Cl)Cl)NS2(=O)=O (stereo not given) [trichlormethiazide],-3.29% (inactive)
13,O=C(O)c1cc(N2N=C(C(F)(F)F)/C(=C/c3ccc(-c4ccccc4)o3)C2=O)ccc1Cl,0.57% (inactive)
14,CC[C@H](CO)Nc1nc(Nc2cccc(-c3ccccn3)c2)c2ncn(C(C)C)c2n1,1.09% (inactive)
15,Cc1ccc(OCCSc2ncccn2)c(Br)c1,-4.19% (inactive)
16,C/C(O)=C(\C#N)C(=O)Nc1cc(Br)ccc1Br,2.02% (inactive)
17,Cc1cc(=O)n(-c2ccccc2)n1C [phenazone],-0.52% (inactive)
18,C=CCN1CC[C@]23c4c5ccc(O)c4O[C@H]2/C(=N/NC(=O)c2ccccc2)CC[C@@]3(O)[C@H]1C5 [naloxone-benzoylhydrazone],5.45% (inactive)
19,O=[N+]([O-])C(Br)(CO)CO [bronopol],0.51% (inactive)
20,C=CCOc1ccccc1OCC(O)CNC(C)C (stereo not given) [oxprenolol],-0.79% (inactive)
